# Assay outcomes from PubChem.
# FGF22 binding: binders of human FGF22 protein, primary screen, FGF22 synaptogenesis inhibitor project, biophysical, thermal shift, single point. activity (Tm shift, normalised), % at 9.99 µM. actives 1.5% (n = 340,000). recombinant FGF22 thermal shift, SYPRO orange fluorescence; percent of sucrose octasulfate shift, DMSO zero. Fibroblast growth factor 22 (Homo sapiens), Q9HCT0. AID 651658, 2012;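 active = mean Tm shift, scaled 0 neutral to 100 positive control, at about 1.3% or above, every replicate too, limit read from the data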
# Casp6 inh: human caspase-6 inhibitors, primary screen, biochemical, VEID-R110 fluorescence, single point, set 2 | P55212 | purified caspase-6, Z-VEID-R110 cleavage fluorescence | inhibition, % at 12.5 µM | actives 0.53% (n = 350,000) | AID 686996, 2013;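 active = mean inhibition across replicates at least about 35%, with every replicate also reaching that limit, limit read from the data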;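 note: 0% = median of neutral control wells and 100% = no fluorescence left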
# ERAP1 inh: human ERAP1 aminopeptidase inhibitors, primary screen, biochemical, single point, plate reader; Endoplasmic reticulum aminopeptidase 1 (Homo sapiens), Q9NZ08; recombinant ERAP1, Leu-AMC fluorescence, 60 min; inhibition, % at 10.7 µM; actives 0.15% (n = 340,000); AID 652197, 2013;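 active = mean replicate inhibition of at least 30%, or all replicates individually reaching that 30% level; inactive = mean below 30% and not every replicate reaching it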;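 note: 0% = neutral control wells and 100% = L-leucinethiol positive control wells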
# Target sequence (Q9NZ08 whole entry, looked up): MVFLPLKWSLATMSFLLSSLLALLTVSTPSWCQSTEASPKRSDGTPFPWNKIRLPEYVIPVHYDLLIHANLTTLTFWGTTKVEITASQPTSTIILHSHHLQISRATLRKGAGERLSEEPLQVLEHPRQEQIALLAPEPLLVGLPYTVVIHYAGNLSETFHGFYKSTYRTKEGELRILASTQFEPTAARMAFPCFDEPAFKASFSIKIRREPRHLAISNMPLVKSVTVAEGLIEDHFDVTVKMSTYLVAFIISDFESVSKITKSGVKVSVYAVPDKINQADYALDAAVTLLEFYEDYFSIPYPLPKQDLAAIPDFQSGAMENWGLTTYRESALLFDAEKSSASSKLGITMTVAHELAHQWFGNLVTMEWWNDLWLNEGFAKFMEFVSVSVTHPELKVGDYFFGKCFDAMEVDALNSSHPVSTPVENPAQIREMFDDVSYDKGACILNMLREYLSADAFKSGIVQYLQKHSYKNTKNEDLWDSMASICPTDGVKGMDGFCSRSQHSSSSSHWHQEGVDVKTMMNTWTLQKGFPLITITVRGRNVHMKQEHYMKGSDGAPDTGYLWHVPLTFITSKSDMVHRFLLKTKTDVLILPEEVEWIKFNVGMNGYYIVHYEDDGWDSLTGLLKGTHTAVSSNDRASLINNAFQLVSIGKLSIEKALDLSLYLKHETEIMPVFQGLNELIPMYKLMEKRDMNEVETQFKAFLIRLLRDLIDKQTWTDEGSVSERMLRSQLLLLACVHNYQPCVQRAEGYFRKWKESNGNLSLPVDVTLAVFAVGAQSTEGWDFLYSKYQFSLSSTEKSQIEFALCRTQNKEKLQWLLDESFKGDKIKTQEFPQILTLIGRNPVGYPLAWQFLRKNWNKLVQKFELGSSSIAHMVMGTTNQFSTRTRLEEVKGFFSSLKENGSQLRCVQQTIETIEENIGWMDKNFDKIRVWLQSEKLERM
# SIRT5 block: SIRT5 desuccinylase inhibitors, primary screen, biochemical, fluorescence imaging, single point, set 5; AID 652115, 2013; Purified SirT5, succinyl-peptide AMC, trypsin-coupled fluorescence; inhibition, % at 15 µM; actives 1.1% (n = 330,000); in the data active = inhibition above about 15%
# INS-1E GSIS act: GLuc luminescence reporter in INS-1E cells, primary screen for activators of glucose-dependent secretion of insulin; activation, % at 16.6 µM; AID 743287, 2014; INS-1E GLuc reporter insulin secretion, 2-3 h; actives 0.61% (n = 370,000);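 active = lowest replicate activation of at least 40%, so every replicate reaches that level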;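 note: 0% = median of neutral control wells and 100% = median of IBMX positive control wells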
# * = called active by the depositor; . = no result given; ! = repeats disagree. In the library only some 3.3% were active in any assay of this set; here they are far more common.
SMILES,FGF22 binding,Casp6 inh,ERAP1 inh,SIRT5 block,INS-1E GSIS act
C[C@@H]1CCCCO[C@@H](CN(C)S(=O)(=O)c2cn(C)cn2)[C@H](C)CN([C@@H](C)CO)C(=O)c2cc(NS(=O)(=O)c3ccc(Cl)cc3)ccc2O1,0.6,0.9,-2.9,-5.7,-4.1
COc1ccc(N=Cc2c(C)[nH][nH]c2=O)cc1,43.2*,0.3,4.3,2.0,-1.0
C[C@H]1CN([C@@H](C)CO)C(=O)c2cc(C#CC3(O)CCCC3)cnc2O[C@@H]1CN(C)C(=O)Nc1ccc2c(c1)OCO2,-0.2,1.0,-0.6,4.1,10.4
Cc1nn(-c2ccccc2)c(Cl)c1/C=N/Nc1nc2ccccc2[nH]1,0.1,-6.9,6.8,-2.3,-2.1
CC1(C)CC(=O)C(N=Nc2ccc(Cl)cc2)=C(O)C1,.,.,.,.,0.3
COc1ccc(S(=O)(=O)N(C)C[C@H]2OCCCC[C@H](C)Oc3ccc(NS(=O)(=O)c4cccs4)cc3C(=O)N([C@H](C)CO)C[C@H]2C)cc1,-0.3,-2.0,1.4,12.5,16.1
N#Cc1ccc(-c2ccc3c(c2)[C@H]2[C@H](CCN2C(=O)C2CCCCC2)[C@H](CO)N3)cc1,0.2,3.3,0.2,-1.3,7.4
C[C@@H]1CN([C@@H](C)CO)C(=O)Cc2cc(NS(=O)(=O)c3ccccc3)ccc2O[C@@H]1CN(C)C,-0.3,-3.1,-0.8,1.5,13.8
COc1cccc(CN2CCCC(CNC(=O)c3ccc(F)cc3)C2)c1OC (stereo unspecified),43.0*,-3.6,-2.9,-5.1,5.3
COc1ccc(C(=O)CSc2ccccc2C(=O)O)cc1,44.1*,0.8,-15.7,0.0,1.8
NC(=O)C1=C[C@H](c2coc3ccccc3c2=O)C[C@H](OCCCCO)O1,-0.1,-0.3,-1.3,-6.5,.
N#Cc1c(N)n(-c2ccc(N)cc2)c2nc3ccccc3nc12,0.0,5.7,4.4,3.0,.
COc1ccc2c3c([nH]c2c1)[C@@H](CO)N(C(=O)c1ccccn1)CC31CN(C(=O)C2CCCCC2)C1,.,.,.,.,35.3
CCCCc1c(-c2cccc(Br)c2)ncn1CCc1ccccc1OC,34.6*,-0.6,-0.3,5.7,-14.2
N#Cc1c(SCC(=O)Nc2nncs2)sc2c(O)cc(=O)[nH]c12,0.2,84.5*,0.1,43.2*,27.7
COc1cccc(/C=C/C(=O)OCC(=O)NC2CC2)c1OC,0.1,-0.6,0.8,.,.
CCOC(=O)c1c[nH]c(=O)c(Br)c1O,.,.,.,.,9.6
Clc1ccc(CNc2ncnc3[nH]ncc23)cc1Cl,-0.1,1.1,-2.7,.,-16.2
Cc1cc(C(=O)CCl)c(C)n1Cc1ccco1,43.0*,1.8,0.9,-1.8,-5.0
CC(C)NC(=O)Nc1ccc2c(c1)C(=O)N([C@H](C)CO)C[C@@H](C)[C@H](CN(C)C(=O)Nc1cccc3ccccc13)O2,0.7,-5.0,2.1,2.2,8.2
O=C(N/N=C/c1ccncc1)c1cccc([N+](=O)[O-])c1,0.0,-0.3,-0.3,-0.8,11.2
CCc1nnc(NC(=O)c2oc3ccccc3c2COC(C)C)s1,43.0*,-2.9,3.7,.,.
NCCNc1ccc2nnnn2n1,43.3*,-1.2,2.2,-1.5,-6.4
Cc1ccc(NC(=O)CN(C)C(=O)c2ccc(NC(=O)CC3SC(N4CCCC4)=NC3=O)cc2)cc1 (stereo unspecified),44.3*,0.8,-2.1,8.7,2.9
COc1ccc2c3c(n(C)c2c1)[C@@H](CO)N(C(=O)C1CCC1)CC31CN(C(=O)CN(C)C)C1,-0.2,-2.8,0.5,15.0*,3.9
SMILES,FGF22 binding,Casp6 inh,ERAP1 inh,SIRT5 block,INS-1E GSIS act
CC(C)C#Cc1ccc2c(c1)O[C@H](CN(C)Cc1cncnc1)[C@H](C)CN([C@@H](C)CO)S2(=O)=O,-0.1,1.5,0.2,1.7,-7.3
CC(=O)N(C)C[C@H]1Oc2ncc(-c3ccc(C(=O)N(C)C)cc3)cc2C(=O)N([C@H](C)CO)C[C@H]1C,-0.1,2.6,1.6,-0.6,-0.8
Cc1nn(-c2cccc(C(=O)O)c2)c(C)c1[N+](=O)[O-],43.5*,1.3,-0.5,3.6,-8.2
CO[C@@H]1CN(C)C(=O)c2cc(NC(=O)c3cccc(F)c3)ccc2OC[C@@H](C)N(C(C)=O)C[C@H]1C,.,.,.,.,-5.1
CC1CN(S(=O)(=O)c2cccc(C(=O)NCCc3ccc(S(N)(=O)=O)cc3)c2)CC(C)O1 (stereo unspecified),43.1*,4.5,0.2,.,.
O=C(CN1CCN(c2ccccc2)CC1)Nc1ccc2c(c1)OCCO2,0.7,-5.2,-1.8,-0.5,2.9
COc1cc(/C=C/C(=O)O)cc(S(=O)(=O)NCCCC(=O)O)c1OC,43.4*,4.2,-0.2,-3.9,4.4
Cc1cc(C)n(-c2cccc(C(=O)O)c2)n1,44.4*,-4.3,-0.6,-5.1,-5.9
C[C@@H]1CN([C@@H](C)CO)C(=O)Cc2cc(NC(=O)Cn3cnnn3)ccc2O[C@H]1CN(C)Cc1ccccc1,-0.9,1.6,3.6,3.9,9.7
COc1ccc(-c2cc(C(=O)Nc3cccnc3Cl)no2)cc1OC,-0.3,-1.5,0.0,-0.9,-19.2
Cc1ccc(N/C=C2\CCCCC2=O)nc1,43.2*,24.7,-1.1,0.0,.
O=S(=O)(c1ccc(F)cc1)N1CCCCN2[C@H](CO)[C@@H](c3ccc(C#CC4CC4)cc3)[C@H]2C1,-0.2,-0.4,2.4,12.6,-18.1
CCCN1[C@@H]2Cn3c(ccc(C4=CCCC4)c3=O)[C@H]1[C@@H](C(=O)N(C)C)[C@@H]2CO,0.0,1.5,0.9,-3.5,10.9
Cc1cccc2sc(NC(=O)C3CC3)nc12,-0.2,0.8,-0.5,23.8*,3.7
C/C(=N\NC(=O)CSc1nc2ccccc2[nH]1)c1ccncc1,43.4*,0.3,1.9,-4.2,17.0
C[C@@H]1CN([C@H](C)CO)C(=O)c2cccc(NC(=O)C3CCOCC3)c2O[C@@H]1CN(C)Cc1ccc(C(=O)Nc2ccccc2N)cc1,-0.6,1.5,-4.9,16.2*,6.2
COCCN(C(=O)c1cc2c(s1)CCC2)c1c(N)n(CC(C)C)c(=O)[nH]c1=O,-0.1,52.3*,2.9,-2.6,-8.9
CC(C)N(Cc1cn(C)nc1-c1cccc(Cl)c1)Cc1nccn1C,43.3*,.,-2.3,-6.4,-6.9
Cc1ccc(NC(=O)c2cccs2)cc1[N+](=O)[O-],43.8*,2.8,4.6,0.1,0.9
